Experimental findings from PubChem BioAssay (NCI) are described below.

About 79,000 compounds went through this panel and 15% of them were active in at least one assay; those are over-represented in the sample as a whole. Unmarked numbers belong to inactive results. Calls of active or inactive are those of the source. Rule as the data show it: active = growth inhibition above about 70%; inactive = the rest.

A short description of experiment [1]: NCI Yeast Anticancer Drug Screen. Data for the rad50 strain (AID 155).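 Also: 0% = growth of vehicle-only cultures of the same strain.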 Particulars: S. cerevisiae rad50 strain growth inhibition, active compounds read high. Put shortly: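 Compounds were tested on a yeast strain with an engineered DNA damage repair alteration; the reported value is growth inhibition normalised to vehicle treatment.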
A short description of experiment [2]: NCI Yeast Anticancer Drug Screen. Data for the mec2-1 strain (AID 157). Particulars: S. cerevisiae mec2-1 strain, active compounds read high. In outline:
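Growth inhibition is read against vehicle-treated controls after compound exposure of the mec2-1 yeast strain, which is defective in DNA damage repair or cell cycle control.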

The nature of experiment [3]: NCI Yeast Anticancer Drug Screen. Data for the sgs1 mgt1 strain (AID 161).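 Also: 0% = growth of cultures given vehicle only.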 Particulars: S. cerevisiae sgs1 mgt1 strain, active compounds read high. In outline: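 This yeast growth screen uses a strain with defined DNA-repair lesions; compound-treated growth is compared with vehicle-treated growth.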
Experiment [4] can be described thus: NCI Yeast Anticancer Drug Screen. Data for the cln2 rad14 strain (AID 165).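 Also: 0% = growth equal to vehicle treated cultures.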 Particulars: S. cerevisiae cln2 rad14 strain, active compounds read high. In outline:
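Growth inhibition, relative to vehicle-treated controls, is the read-out. The test organism is a yeast strain with defined genetic alterations, cln2 rad14.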

Experiment [5] in a line: NCI Yeast Anticancer Drug Screen. Data for the bub3 strain (AID 167). Particulars: S. cerevisiae bub3 mutant strain, active compounds read high. In outline:
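Growth of a checkpoint-deficient yeast mutant is measured after compound exposure. Values represent inhibition relative to vehicle.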

Experiment [6] is described as follows: NCI Yeast Anticancer Drug Screen. Data for the mlh1 rad18 strain (AID 175). Particulars: S. cerevisiae mlh1 rad18 strain growth inhibition, active compounds read high. In outline:
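Cells of a genetically altered yeast strain, deficient in DNA damage repair, were treated with compound. Their growth was then compared with that of vehicle-treated cultures to give inhibition.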

Setting [7] is: at 5.0 µM (retest, dose inferred, filed as 0.5).
[8] abbreviates: at 50.0 µM (retest, dose inferred, filed as 5.0).

Turning to `Oc1c(Cl)cc(Cl)cc1Br`, the growth inhibition is -4% in experiment [1] (setting [7]); 83% (active) in experiment [1] (setting [8]); 90.2% (active) in experiment [1] (at 50.0 µM); 5% in experiment [2] (setting [7]); 96% (active) in experiment [2] (setting [8]); 97.4% (active) in experiment [2] (at 50.0 µM). The growth inhibition in experiment [3] (setting [7]) was 3%; in experiment [3] (setting [8]), 72% (active); in experiment [3] (at 50.0 µM), 96.7% (active); in experiment [4] (setting [7]), 0%; in experiment [4] (setting [8]), 91% (active); in experiment [4] (at 50.0 µM), 54.5%. Besides, the growth inhibition in experiment [5] (setting [7]) is -7%; in experiment [5] (setting [8]), 78% (active); in experiment [5] (at 50.0 µM), 84.7% (active); in experiment [6] (setting [7]) it was -2%; in experiment [6] (setting [8]), 91% (active); in experiment [6] (at 50.0 µM) it was 88.1% (active).

In the case of `O=C(CCl)OCC(=O)c1ccc(-c2ccccc2)cc1`, the growth inhibition in experiment [1] (setting [7]) was 9%; in experiment [1] (setting [8]), 97% (active); in experiment [1] (at 50.0 µM) it was 10.2%; in experiment [2] (setting [7]) it was 5%; in experiment [2] (setting [8]) it was 97% (active); in experiment [2] (at 50.0 µM), -1.9%. For the same compound, the growth inhibition is 10% in experiment [3] (setting [7]); 99% (active) in experiment [3] (setting [8]); 21.2% in experiment [3] (at 50.0 µM); 28% in experiment [4] (setting [7]); 95% (active) in experiment [4] (setting [8]); 10.2% in experiment [4] (at 50.0 µM). For the same compound, the growth inhibition was 11% in experiment [5] (setting [7]); 98% (active) in experiment [5] (setting [8]); 19.4% in experiment [5] (at 50.0 µM); 16% in experiment [6] (setting [7]); 98% (active) in experiment [6] (setting [8]); 32.4% in experiment [6] (at 50.0 µM).

In the case of `COc1ccc(C2COc3cc(O)c(O)cc3C2)cc1OC` (stereo not given), the growth inhibition in experiment [1] (setting [7]) is -10%; in experiment [1] (setting [8]), 60%; in experiment [1] (at 50.0 µM) it was 61.4%; in experiment [2] (setting [7]), 14%; in experiment [2] (setting [8]), 81% (active); in experiment [2] (at 50.0 µM) it was 72.2% (active). In addition, the growth inhibition in experiment [3] (setting [7]) is 7%; in experiment [3] (setting [8]), 69%; in experiment [3] (at 50.0 µM), 43.3%; in experiment [4] (setting [7]) it was -6%; in experiment [4] (setting [8]), 2%; in experiment [4] (at 50.0 µM), 51.5%. Also, the growth inhibition in experiment [5] (setting [7]) was -14%; in experiment [5] (setting [8]), 60%; in experiment [5] (at 50.0 µM), 29.6%; in experiment [6] (setting [7]), 1%; in experiment [6] (setting [8]), 90% (active); in experiment [6] (at 50.0 µM) it was 88% (active).

For `C=C1C(O)C2(O)OCC34C(CC5C(C)=CC(=O)C(O)C5(C)C23)OC(=O)C(OC(=O)C/C=C(\C)CCCCC)C14` (stereo not given), the growth inhibition in experiment [1] (setting [7]) is 76% (active); in experiment [1] (setting [8]), 98% (active); in experiment [1] (at 50.0 µM), 92.3% (active); in experiment [2] (setting [7]), 52%; in experiment [2] (setting [8]), 98% (active); in experiment [2] (at 50.0 µM), 93.3% (active). Besides, the growth inhibition was 60% in experiment [3] (setting [7]); 98% (active) in experiment [3] (setting [8]); 93% (active) in experiment [3] (at 50.0 µM); 88% (active) in experiment [4] (setting [7]); 98% (active) in experiment [4] (setting [8]); 91.7% (active) in experiment [4] (at 50.0 µM). Besides, the growth inhibition in experiment [5] (setting [7]) is 75% (active); in experiment [5] (setting [8]), 99% (active); in experiment [5] (at 50.0 µM), 91.2% (active); in experiment [6] (setting [7]) it was 89% (active); in experiment [6] (setting [8]), 98% (active); in experiment [6] (at 50.0 µM), 92.2% (active).

In the case of `CSC(=S)n1nc(-c2ccccc2)c(N=Nc2ccccc2[N+](=O)[O-])c1C`, the growth inhibition in experiment [1] (setting [7]) is -1%; in experiment [1] (setting [8]) it was 92% (active); in experiment [1] (at 50.0 µM) it was 97% (active); in experiment [2] (setting [7]), -4%; in experiment [2] (setting [8]) it was 96% (active); in experiment [2] (at 50.0 µM), 96.2% (active). Besides, the growth inhibition in experiment [3] (setting [7]) was 5%; in experiment [3] (setting [8]), 96% (active); in experiment [3] (at 50.0 µM), 97% (active); in experiment [4] (setting [7]) it was -12%; in experiment [4] (setting [8]) it was 94% (active); in experiment [4] (at 50.0 µM), 92% (active). The growth inhibition in experiment [5] (setting [7]) was 0%; in experiment [5] (setting [8]), 95% (active); in experiment [5] (at 50.0 µM), 94.3% (active); in experiment [6] (setting [7]), -1%; in experiment [6] (setting [8]) it was 93% (active); in experiment [6] (at 50.0 µM) it was 98% (active).

In the case of `CCN(CC)C(C)(C)C(=O)/C=C/c1ccc(Cl)cc1`, the growth inhibition in experiment [1] (setting [7]) is -5%; in experiment [1] (setting [8]) it was 69%; in experiment [1] (at 50.0 µM), 2.2%; in experiment [2] (setting [7]), -15%; in experiment [2] (setting [8]) it was 28%; in experiment [2] (at 50.0 µM) it was 4.8%. The growth inhibition is 24% in experiment [3] (setting [7]); 87% (active) in experiment [3] (setting [8]); 24.9% in experiment [3] (at 50.0 µM); -9% in experiment [4] (setting [7]); 26% in experiment [4] (setting [8]); -5% in experiment [4] (at 50.0 µM). In addition, the growth inhibition in experiment [5] (setting [7]) is 1%; in experiment [5] (setting [8]) it was 82% (active); in experiment [5] (at 50.0 µM), 54.5%; in experiment [6] (setting [7]) it was 46%; in experiment [6] (setting [8]) it was 94% (active); in experiment [6] (at 50.0 µM) it was 19.7%.

Regarding `CCCCN(C(=O)c1ccccc1)C1CCC(=O)c2[nH]c3ccccc3c21` (stereo not given), the growth inhibition in experiment [1] (setting [7]) was -3%; in experiment [1] (setting [8]), 1%; in experiment [1] (at 50.0 µM), 85.5% (active); in experiment [2] (setting [7]) it was -15%; in experiment [2] (setting [8]) it was -28%; in experiment [2] (at 50.0 µM), 89.3% (active). In addition, the growth inhibition in experiment [3] (setting [7]) is -7%; in experiment [3] (setting [8]), 20%; in experiment [3] (at 50.0 µM) it was 76% (active); in experiment [4] (setting [7]), -13%; in experiment [4] (setting [8]) it was -1%; in experiment [4] (at 50.0 µM), 83.5% (active). Moreover, the growth inhibition in experiment [5] (setting [7]) is -18%; in experiment [5] (setting [8]), 12%; in experiment [5] (at 50.0 µM), 80.6% (active); in experiment [6] (setting [7]), 2%; in experiment [6] (setting [8]), -15%; in experiment [6] (at 50.0 µM), 69.5%.

Consider `OC1CCN(c2c3ccccc3nc3ccccc23)CC1`, for which the growth inhibition is 21% in experiment [1] (setting [7]); 85% (active) in experiment [1] (setting [8]); 12.2% in experiment [1] (at 50.0 µM); 7% in experiment [2] (setting [7]); 67% in experiment [2] (setting [8]); 11.4% in experiment [2] (at 50.0 µM). For the same compound, the growth inhibition in experiment [3] (setting [7]) was 32%; in experiment [3] (setting [8]), 94% (active); in experiment [3] (at 50.0 µM), 2.65%; in experiment [4] (setting [7]) it was 24%; in experiment [4] (setting [8]), 23%; in experiment [4] (at 50.0 µM), 37.4%. Also, the growth inhibition in experiment [5] (setting [7]) is 1%; in experiment [5] (setting [8]), 19%; in experiment [5] (at 50.0 µM) it was 5.55%; in experiment [6] (setting [7]), 8%; in experiment [6] (setting [8]), 81% (active); in experiment [6] (at 50.0 µM), 15%.

In the case of `CC1CCCC(C)C1=O` (stereo not given), the growth inhibition in experiment [1] (setting [7]) is 4%; in experiment [1] (setting [8]), 3%; in experiment [1] (at 50.0 µM), 8.7%; in experiment [2] (setting [7]), -4%; in experiment [2] (setting [8]), 0%; in experiment [2] (at 50.0 µM), -12.2%. Moreover, the growth inhibition in experiment [3] (setting [7]) was -7%; in experiment [3] (setting [8]) it was 3%; in experiment [3] (at 50.0 µM) it was -13.4%; in experiment [4] (setting [7]), 3%; in experiment [4] (setting [8]) it was 7%; in experiment [4] (at 50.0 µM), 13.8%. The growth inhibition in experiment [5] (setting [7]) is 5%; in experiment [5] (setting [8]) it was 10%; in experiment [5] (at 50.0 µM), 3%; in experiment [6] (setting [7]) it was 2%; in experiment [6] (setting [8]) it was 3%; in experiment [6] (at 50.0 µM) it was -4.35%.

`CCCCCCCCc1ccc2c3ccccc3c3ccccc3c2c1`: the growth inhibition is -9% in experiment [1] (setting [7]); -12% in experiment [1] (setting [8]); 76.8% (active) in experiment [1] (at 50.0 µM); -19% in experiment [2] (setting [7]); -5% in experiment [2] (setting [8]); 60.4% in experiment [2] (at 50.0 µM). Besides, the growth inhibition is -19% in experiment [3] (setting [7]); -3% in experiment [3] (setting [8]); 65.8% in experiment [3] (at 50.0 µM); -1% in experiment [4] (setting [7]); -12% in experiment [4] (setting [8]); 3.05% in experiment [4] (at 50.0 µM). The growth inhibition in experiment [5] (setting [7]) is -1%; in experiment [5] (setting [8]), -10%; in experiment [5] (at 50.0 µM) it was 8.65%; in experiment [6] (setting [7]) it was 23%; in experiment [6] (setting [8]), 6%; in experiment [6] (at 50.0 µM) it was 58.9%.
